Screens (PubChem BioAssay)
Most compounds without a hit are left out; they make up all but 7.4% or so of the library.
KinaseGlo FLuc: Counterscreen for Luciferase (Kinase-Glo TM) Inhibition; Luciferin 4-monooxygenase (Photuris pensylvanica), Q27757; Potency, µM (series often up to 38.3 µM), inactives show at the highest dose activity change, negative = inhibition, hits mostly inhibitors; Kinase-Glo luciferase, ATP luminescence, 8 min; actives 0.28% (n = 200,000); further: on the % scale 0 is the no-effect control and ±100 the full control effect; nearly all actives have a fitted effect of over 60% in size
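Compounds were added to a substrate mix at pH 7.2 (50 mM imidazole, 10 uM ATP, within the enzyme's linear range), followed by Kinase-Glo detection reagent; luminescence was measured after 8 minutes at ambient temperature.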
NPC1 prom act: qHTS Assay for NPC1 Promoter Activators; Huh7 NPC1 promoter luciferase reporter, 24 h; Potency, µM (highest dose often 9.22 µM), without a hit: at the highest dose activation, most hits filed as activators; actives 2.4% (n = 320,000); AID 485313, 2010; further: % of control where 0% means no effect; nearly all actives have a fitted effect of over 60% in size
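Huh7 cells stably carrying NPC1 promoter–luciferase, plated in Opti-MEM with 10% FBS for 2 h, were exposed to compound in DMSO for 24 h at 37 °C; luciferase reagent was added for 10 min and luminescence read.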
Rab9 promoter act: qHTS Assay for Rab9 Promoter Activators. Huh7 Rab9 promoter-luciferase reporter, luminescence, 24 h. Potency, µM (highest dose often 9.22 µM), inactives show at the top dose activation, negative = inhibition, hits mostly activators. actives 2.8% (n = 320,000); further: % of control where 0% means no effect; nearly all actives have a fitted effect of over 60% in size
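Cell-based reporter: Huh7 stable for Rab9 promoter-driven luciferase, plated in reduced-serum medium with 10% FBS at 1500 cells/well, compound-treated 24 h at 37 °C, luminescence read after 10 min reagent.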
FLuc counter: qHTS profiling assay for firefly luciferase inhibitor/activator using purifed enzyme and Km concentrations of substrates (counterscreen for miR-21 project) | Luciferin 4-monooxygenase (Photinus pyralis), P08659 | purified FLuc, Km substrates, luminescence inhibition | Potency, µM (doses to about 57.5 µM), for inactives: top-dose activity change, negative = inhibition, hits mostly inhibitors | actives 6.9% (n = 360,000) | AID 588342, 2011;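 further: plate controls were vehicle for no effect and reference inhibitor for full effect; nearly all actives have a fitted effect of over 55% in size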
Target sequence (P08659 whole entry, looked up): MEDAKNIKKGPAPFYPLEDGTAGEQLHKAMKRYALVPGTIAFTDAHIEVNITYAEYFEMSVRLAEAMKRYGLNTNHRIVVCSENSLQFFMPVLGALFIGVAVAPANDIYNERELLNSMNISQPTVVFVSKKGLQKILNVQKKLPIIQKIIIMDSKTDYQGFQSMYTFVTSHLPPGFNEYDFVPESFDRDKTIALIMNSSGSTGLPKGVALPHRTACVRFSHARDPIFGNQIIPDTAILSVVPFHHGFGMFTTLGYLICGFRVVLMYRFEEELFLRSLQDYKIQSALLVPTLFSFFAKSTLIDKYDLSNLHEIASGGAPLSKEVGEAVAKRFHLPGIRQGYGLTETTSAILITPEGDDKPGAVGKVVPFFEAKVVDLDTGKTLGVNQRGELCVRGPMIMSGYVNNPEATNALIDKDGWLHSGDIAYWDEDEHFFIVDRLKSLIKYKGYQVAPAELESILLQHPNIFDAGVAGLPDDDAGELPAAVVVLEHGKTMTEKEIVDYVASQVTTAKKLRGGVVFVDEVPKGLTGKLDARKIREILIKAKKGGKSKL
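Purified P. pyralis luciferase (10nM final) with 10uM D-luciferin and 10uM ATP (Km levels) in 50mM Tris acetate pH 7.5, 10mM Mg acetate, 0.01% Tween-20, 0.05% BSA; qHTS 6-point titration, ~60 µM downward; luminescence read.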
SMN2 splice up: qHTS Assay for Enhancers of SMN2 Splice Variant Expression; HEK293 SMN2-luciferase splicing reporter, luminescence, 30-36 h; Potency, µM (highest dose often 46.1 µM), without a hit: top-dose activity change, positive = activation, hits mostly activators; actives 2.8% (n = 210,000); further: % of control where 0% means no effect; nearly all actives have a fitted effect of over 55% in size
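HEK293 cells carry an SMN2 minigene-luciferase reporter in which exon 7 inclusion puts luciferase in frame. Cells were seeded at 2000 cells/well, attached for 10-12 hours, then exposed to compounds for 30-36 hours at 37C before ONE-Glo luminescence.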
ELG1 genotox: qHTS screen for small molecules that induce genotoxicity in human embryonic kidney (HEK293T) cells expressing luciferase-tagged ELG1 | HEK293T ELG1-luciferase reporter, luminescence, 16 h | Potency, µM (top dose mostly 46 µM), for inactives: top-dose activity change, positive = activation, usual class: activators | actives 1.3% (n = 330,000); further: % of control where 0% means no effect; nearly all actives have a fitted effect of over 60% in size
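ELG1-luciferase HEK293T cells, 2,000/well; compound pinned in; 16 hr, 37 °C, 5% CO2; ONE-Glo, 30 min RT; luminescence on CCD imager.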
Starred values were filed as active, the others as inactive; [ ] = dose if it differs, or a comment. The call rests on the fitted dose curve; in most records, active means well fitted curve in the direction sought with a large enough effect; inconclusive means small, poorly fitted or top-dose-only effect, or another doubt; inactive means no such curve, though single readings can be large; an effect the other way counts as inactive or inconclusive. Potency means the concentration at half of the fitted maximal effect.

How did Cc1cc(C(=O)O)ccc1N/C=C1\CCCC(C)C1=O (stereo not given) do in these assays?
KinaseGlo FLuc: -6%; NPC1 prom act: inconclusive; Rab9 promoter act: inconclusive; FLuc counter: 0.95µM*; SMN2 splice up: inconclusive; ELG1 genotox: inconclusive

Results for CCOc1ccc(CNC(=O)CCC(=O)N2CC3CCCN3c3ccccc32)cc1 (stereo not given) ?
FLuc counter: -5%

How did Cc1ccc(C2=N/C(=C\c3cccc(F)c3)C(=O)O2)cc1 do in these assays?
NPC1 prom act: 2%; Rab9 promoter act: 1%; FLuc counter: 3µM*; ELG1 genotox: 0%

How did Cc1nc(C)c(-c2csc(Nc3ccccn3)n2)s1 do in these assays?
NPC1 prom act: 0.56µM*; Rab9 promoter act: 0.5µM*; FLuc counter: 2.4µM*; ELG1 genotox: inconclusive

Results for Cc1cc(F)ccc1NC(=O)CN1C(=O)CCc2cc(S(=O)(=O)N3CCOCC3)ccc21 ?
FLuc counter: -1%

How did O=C(CC1NCCNC1=O)Nc1ccccc1F (stereo not given) do in these assays?
FLuc counter: 1%; SMN2 splice up: -1%

What do the screens show for `O=C(Nc1nccs1)c1ccc(-c2ccc(F)cc2)o1`?
KinaseGlo FLuc: -5%; NPC1 prom act: 2.2µM*; Rab9 promoter act: 3.5µM*; FLuc counter: 2.1µM*; SMN2 splice up: 11µM*; ELG1 genotox: inconclusive

Results for O=c1nc2sc3ccccc3n2c(=O)n1-c1ccc(Cl)cc1 ?
KinaseGlo FLuc: 1%; NPC1 prom act: 3.2µM*; Rab9 promoter act: 2.8µM*; FLuc counter: -6%; SMN2 splice up: 20µM*; ELG1 genotox: inconclusive

How did CCCn1c(-c2ccc(F)cc2)nc2c(NCCCN3CCOCC3)nc(C)nc21 do in these assays?
KinaseGlo FLuc: -3%; SMN2 splice up: 7%

Results for COc1ccc(N2C(=O)c3ccccc3NC23CCCCC3)cc1 ?
KinaseGlo FLuc: 9%; NPC1 prom act: 2.8µM*; Rab9 promoter act: 2.5µM*; FLuc counter: 11µM*; SMN2 splice up: 13µM*; ELG1 genotox: inconclusive

How did Nc1ccc(Oc2cc(N)cc(Oc3ccccc3)c2)cc1 do in these assays?
NPC1 prom act: 2µM*; Rab9 promoter act: inconclusive; FLuc counter: 6µM*; ELG1 genotox: inconclusive

What do the screens show for `COc1ccc2[nH]c(C(=O)N/N=C/c3ccc(O)cc3O)cc2c1`?
NPC1 prom act: -36%; Rab9 promoter act: -2%[1.84 µM]; FLuc counter: 11µM*; ELG1 genotox: 15%

Results for COc1ccc(-c2cc3c(=O)n(CC(=O)NCc4ccc(C)cc4)ncn3n2)cc1 ?
NPC1 prom act: 3%; Rab9 promoter act: 16%; FLuc counter: -17%; ELG1 genotox: inconclusive

How did O=C(CSc1cn(Cc2ccccc2)c2ccccc12)N1CCOCC1 do in these assays?
KinaseGlo FLuc: 4%; NPC1 prom act: inconclusive; Rab9 promoter act: 23%; FLuc counter: 24µM*; SMN2 splice up: 13µM*; ELG1 genotox: 18µM*

Results for Cc1ccc(-c2ccc(/C=N/NC(=O)c3ccccc3O)o2)cc1 ?
NPC1 prom act: 10%; Rab9 promoter act: 13%; FLuc counter: inconclusive; ELG1 genotox: -8%

What do the screens show for `Cc1ccc(OCC(=O)Nc2cccc(-c3nc4ccccc4o3)c2C)cc1C`?
FLuc counter: -1%; SMN2 splice up: 0%

What do the screens show for `CC(C)N(CCC(=O)c1ccc2ccccc2c1)Cc1ccccc1`?
KinaseGlo FLuc: -2%; NPC1 prom act: -34%[46.1 µM]; Rab9 promoter act: -41%[46.1 µM]; FLuc counter: -18%; SMN2 splice up: 6%; ELG1 genotox: -5%

Results for CC(C)(C)C(=O)Nc1ccc(-c2cc3cc(Cl)ccc3o2)cc1 ?
NPC1 prom act: inconclusive; Rab9 promoter act: 0.32µM*; FLuc counter: 0.19µM*; ELG1 genotox: inconclusive

How did COc1ccc(NC(=O)CSC2=Nc3ccccc3C3=NC(CCC(=O)NCc4ccco4)C(=O)N23)cc1 (stereo not given) do in these assays?
FLuc counter: -3%

What do the screens show for `Cc1cccc(NC(=O)c2sc3nc(-c4ccccc4)cn3c2C)n1`?
KinaseGlo FLuc: 5%; NPC1 prom act: 16%; Rab9 promoter act: 1%; FLuc counter: inconclusive; SMN2 splice up: -53%; ELG1 genotox: -6%

How did CCCOc1ccc(-c2nnc(-c3ccco3)o2)cc1 do in these assays?
KinaseGlo FLuc: inconclusive; NPC1 prom act: 0.5µM*; Rab9 promoter act: 0.45µM*; FLuc counter: 0.76µM*; SMN2 splice up: inconclusive; ELG1 genotox: inconclusive

What do the screens show for `Cc1nc(N)sc1C(=O)N/N=C/c1ccccc1[N+](=O)[O-]`?
KinaseGlo FLuc: -6%; NPC1 prom act: 2.8µM*; Rab9 promoter act: 2µM*; FLuc counter: -6%; SMN2 splice up: 14µM*; ELG1 genotox: 15%

How did CCS(=O)(=O)N1Cc2ccccc2CC1C(=O)Nc1ccc(C)cc1 (stereo not given) do in these assays?
KinaseGlo FLuc: -3%; NPC1 prom act: 0%; Rab9 promoter act: 12%; FLuc counter: inconclusive; SMN2 splice up: 9%; ELG1 genotox: inconclusive

How did Cc1ccc(NC(=O)Nc2cccs2)c(Cl)c1 do in these assays?
KinaseGlo FLuc: -4%; FLuc counter: 8.5µM*; SMN2 splice up: 6%

Results for CN(Cc1ccccc1)S(=O)(=O)c1ccc2[nH]cc(C(=O)NCC3CCCO3)c(=O)c2c1 (stereo not given) ?
KinaseGlo FLuc: -2%; NPC1 prom act: 3.2µM*; Rab9 promoter act: 2.8µM*; FLuc counter: 11µM*; SMN2 splice up: 12%; ELG1 genotox: inconclusive

How did CCOC(=O)C1CCCN(C(=O)CSCc2ccccc2)C1 (stereo not given) do in these assays?
KinaseGlo FLuc: -1%; NPC1 prom act: inconclusive; Rab9 promoter act: 6%; FLuc counter: inconclusive; SMN2 splice up: 4%; ELG1 genotox: 14%

How did CCCOC1CCCN(C(=O)c2cc(COc3c(F)cccc3F)on2)C1 (stereo not given) do in these assays?
NPC1 prom act: 2.8µM*; Rab9 promoter act: 2.2µM*; FLuc counter: 12µM*; ELG1 genotox: inconclusive

Results for Cn1nnc(-c2ccc(OCc3ccccc3F)cc2)n1 ?
KinaseGlo FLuc: -24%; NPC1 prom act: 0.63µM*; Rab9 promoter act: 1µM*; FLuc counter: 1.9µM*; SMN2 splice up: 8.9µM*; ELG1 genotox: 9.2µM*
